High-throughput results deposited in PubChem BioAssay by National Center for Advancing Translational Sciences (NCATS).
Hits are enriched below; roughly 12% of the tested compounds scored in any of these assays.
BAZ2B block: BAZ2B (human) inhibition | Potency, µM (top dose mostly 114 µM), for the others: top-dose activity change, negative = inhibition, hits mostly inhibitors | actives 4.4% (n = 360,000) | Q9UIF8 | AlphaScreen BAZ2B-H3K14Ac peptide displacement; further: on the % scale 0 is the no-effect control and ±100 the full control effect; nearly all actives have a fitted effect of over 60% in size
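AlphaScreen displacement: compounds (up to 110uM) incubated 30 min at room temperature with a preformed 50 nM BAZ2B/50 nM biotinylated H3K14Ac peptide complex in PBS pH 7.4 with Tween-20. Donor and acceptor beads at 10 ug/mL final added, 20 min light-protected before reading.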
G9a inh: G9a (human) methyltransferase inhibition; G9a H3K9 monomethylation, AlphaScreen, 2 h; Potency, µM (doses to about 102 µM), for inactives: top-dose activity, negative = inhibition, hits mostly inhibitors; actives 8.8% (n = 350,000); further: on the % scale 0 is the no-effect control and ±100 the full control effect; nearly all actives have a fitted effect of over 75% in size
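G9a (20 nM) was preincubated 15 min with compound, then reacted 2 h at room temperature with 500 nM biotin-H3K9 peptide and 20 µM SAM. Monomethyl-H3K9 detected by AlphaScreen using anti-H3K9me1 antibody.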
HP1b chromo inh: HP1-beta chromodomain-methylated histone interaction inhibition | AID 540317 | P83916 | AlphaScreen HP1-beta / biotin-H3K9me3 peptide binding | Potency, µM (top dose mostly 114 µM), without a hit: at the top dose activity change, negative = inhibition, actives largely listed as inhibitors | actives 0.56% (n = 390,000); further: nearly all actives have a fitted effect of over 70% in size
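HP1-beta protein (50 nM final) preincubated 30 min at room temperature with biotinylated H3(1-18)K9me3 peptide (50 nM) in PBS pH 7.4, 0.01% Tween-20, then compound added for 30 min. AlphaScreen streptavidin donor/nickel chelate acceptor beads (10 ug/mL final), 30 min dark, luminescence read.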
Sfp PPTase inh: blocks B. subtilis Sfp PPTase activity. Biochemical Sfp PPTase activity, qHTS. Potency, µM, without a hit: largest response in the series, negative = inhibition, usual class: inhibitors. actives 3.5% (n = 310,000). AID 1490;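 further: the enzyme is Sfp with the accession as filed and its product quenches rhodamine fluorescence; 0% = enzyme reaction without inhibitor and -100% = no enzyme wells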
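Fluorescence-quenching assay: 15 nM Sfp-PPTase preincubated 15 min at room temperature with compound, then 5 uM rhodamine-CoA and 12.5 uM BHQ-2-labelled YbbR peptide added. Fluorescence (ex 525/em 598 nm) read at start and after 30 min; difference gives rate.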
JMJD2A Tudor: blocks the human JMJD2A Tudor domain; O75164; AlphaScreen JMJD2A-Tudor / H3K4me3 peptide binding; Potency, µM (series often up to 114 µM), for the others: top-dose activity change, negative = inhibition, actives largely listed as inhibitors; actives 4.4% (n = 390,000); further: on the % scale 0 is the no-effect control and ±100 the full control effect; nearly all actives have a fitted effect of over 50% in size
An asterisk follows results filed as active; ? = inconclusive; · = no result given; ! = not active in a repeat; [ ] = dose if it differs, or a comment. The call rests on the fitted dose curve; in most records, active means well fitted curve in the direction sought with a large enough effect; inconclusive means small, poorly fitted or top-dose-only effect, or another doubt; inactive means no such curve, though single readings can be large; an effect the other way counts as inactive or inconclusive. Potency means the concentration at half of the fitted maximal effect.

SMILES	BAZ2B block	G9a inh	HP1b chromo inh	Sfp PPTase inh	JMJD2A Tudor
COc1ccc(C(c2nnnn2CC2CCCO2)N2CCN(c3ccccc3)CC2)cc1 (centres undefined)	50.1µM*	-41.7%[59 µM]	-1.2%	?	?
C[C@@H]1CCc2cc(F)cc3c(=O)c(C(=O)O)cn1c23	·	16.7%[21.5 µM]	·	3.3%	·
Oc1cccc(Nc2ncnc3sc4c(c23)CCCC4)c1	-1.8%	-29.9%[59 µM]	-1.0%[57 µM]	·	89.1µM*
COc1cccc(C(=O)c2cn(CC(=O)Nc3cc(Cl)c(OC)cc3OC)c3nc(C)ccc3c2=O)c1	5.2%	8.1%[59 µM]	79.0%	·	-14.6%
O=c1[nH]c(=S)n(-c2ccccc2)c(O)c1C=NCc1ccccn1	-17.5%	-1.7%	39.4%	5.9%	-30.3%
CCCCCCCCCCCC[N+](C)(C)CCOc1ccccc1	·	1.9%[59 µM]	·	50.1µM*	·
CC1CCN(c2ccccc2NC(=O)c2cc3ccccc3o2)CC1	6.7%	103.5%	85.9%	3.9%	29.2%
NC(N)=NOCCC(N)C(=O)O (centres undefined)	·	29.9µM*!	·	-0.2%	·
O=C(O)CCn1cc(C=C2C(=O)NC(=O)NC2=O)c(-c2ccc(Br)cc2)n1	-30.2%	10µM*	57.5%	?	0.0%
CN(C)[C@@H]1C(=O)C(C(N)=O)=C(O)[C@@]2(O)C(=O)C3=C(O)c4c(O)ccc(Cl)c4[C@@](C)(O)C3C[C@@H]12 (some centres undefined)	44.7µM*	50.1µM*	31.4%	5.2%	11.2µM*
O=C1NC(=O)C(=C/C=C/c2coc3ccc(Br)cc3c2=O)C(=O)N1	-34.4%	8.91µM*	·	-14.3%	·
O=C(O)CC(O)(CC(=O)O)C(=O)O	·	-3.3%[2.33 µM]	6.0%	4.4%	79.4µM*
O=C(O)c1nn(Cc2ccc(Cl)c(Cl)c2)c2ccccc12	·	·	·	7.7%	·
COc1ccc(Cl)cc1NC1=NCC(C)S1 (centres undefined)	-3.7%	14.7%[59 µM]	10.2%	10.2%	-13.4%
CN1CCN(c2cc(N3CCCC3)c([N+](=O)[O-])cc2F)CC1	-36.4%	?	?	23.6%	?
O=C1NC(=S)NC(=O)C1=Cc1cccc2cc3ccccc3cc12	31.6µM*	15.8µM*	7.7%	25.1µM*	-21.1%
Cc1ccc2c(c1)c(=O)c1c3n2CCN(CC2CO2)C3CC1 (centres undefined)	4.4%	-6.4%	76.3%	16.3%	-4.9%
COc1cc(Cc2ccc(N)c(OC)c2)ccc1N	?	70.8µM*	-21.2%	7.3%	?
CC(=O)Nc1ccc(N(C(=O)Cn2nnc3ccccc32)C(C(=O)NC2CCCC2)c2ccc(O)c(O)c2)cc1 (centres undefined)	-18.5%	50.1µM*	-14.6%	-14.3%	-16.7%
CCOP1(=S)Oc2cc3c(cc2C(C(=O)OC)(C(F)(F)F)O1)OCO3 (centres undefined)	-32.5%	?	?	25.1µM*	?
CCC(=O)Nc1nc2ccccc2n1CCN(C)C	?	31.6µM*	-11.2%	-12.9%	39.8µM*
O=C1CS[C@@H](c2ccccc2Cl)c2cc(Cl)ccc2N1	·	·	·	-2.0%	·
CC1=NN(c2ccccc2)C(=O)/C1=C/c1c(O)[nH]c(=S)[nH]c1=O	?	?	-2.0%	50.1µM*	79.4µM*
CCCCc1ncc(CN2CCCC(C(=O)c3ccc(SC)cc3)C2)[nH]1 (centres undefined)	-33.8%	·	-2.3%	0.3%	-25.1%
O=C(CF)N(O)c1ccc(C=Cc2ccccc2)cc1	·	·	23.9%	·	5.6%
SMILES	BAZ2B block	G9a inh	HP1b chromo inh	Sfp PPTase inh	JMJD2A Tudor
CCC1CN2CCC1CC2C(O)c1ccnc2ccccc12 (centres undefined)	·	·	·	3.9%	·
C[C@@H](CO)NC(=O)[C@@H]1C=C2c3cccc4[nH]cc(c34)C[C@H]2N(C)C1	·	·	·	20.8%	·
Cc1ccc(N2C(=O)NC(=O)/C(=C/C=C/c3ccco3)C2=O)cc1	-25.7%	?	12.3%	50.1µM*	-20.2%
CN1CCc2cccc(Cl)c2CC1	-5.7%	-5.3%[59 µM]	75.3%	·	-7.9%
OC(CNC1CCCCCCC1)c1ccccc1 (centres undefined)	?	14.1µM*	·	-10.6%	·
COC(=O)C1=C(c2ccccc2)C[C@@H]2CC[C@H]1N2C(=O)NCC1CC1	·	·	32.6%	·	-18.6%
COc1cc(/C=N/NP(=S)(c2ccccc2)c2ccccc2)ccc1O	-35.3%	44.7µM*	-39.1%	-24.1%	?
Brc1cc2c(cc1CN1CCN(c3ccccc3)CC1)OCCO2	?	?	-11.1%[57 µM]	1.2%	?
CCCc1nnc(NC(=O)CCC(=O)N2CCN(CCOC(c3ccccc3)c3ccccc3)CC2)s1	-37.5%	-20.6%	0.6%	6.7%	-29.1%
CNC(=O)ON(C(=O)NC)C1N(C)C(=S)SC1(C)C (centres undefined)	-35.6%	-36.6%[12.7 µM]	67.6%	16.3%	2.2%
CCc1ccc(N2C(=O)NC(=O)/C(=C\C=C\c3ccco3)C2=O)cc1	44.7µM*	-128.3%[59 µM]	9.7%	50.1µM*	-28.6%
Cc1ccc(NC(=O)Cn2cc(C(=O)c3ccccc3)c3ccccc32)c(C)c1	0.0%	-3.7%[59 µM]	15.6%	·	-14.8%
COc1cc(C2c3cc4c(cc3CC3COC(=O)C32)OCO4)cc(OC)c1O (centres undefined)	·	·	10.7%	·	89.1µM*
O=C(Cc1ccccc1)N1CCN(Cc2ccc(Cl)cc2)CC1	·	·	?	·	10µM*
Cc1ccccc1CN1CCN(C(=O)Cc2ccccc2)CC1	25.1µM*	15.8µM*	22.4µM*	-3.2%	11.2µM*
C[C@@]12CC[C@H](O)C[C@@H]1CC[C@H]1[C@H]2CC[C@@]2(C)[C@@H](C3=CC(=O)OC3)CC[C@]12O	·	28.3%[21.5 µM]	·	12.2%	·
COC(=O)c1ccccc1NC(=O)N1C[C@@H]2C[C@@H](C1)c1cccc(=O)n1C2	-7.0%	?	44.6%	6.8%	2.7%
Cn1c(O)c(C=Nc2ccccc2Sc2ccccc2)c(=O)n(C)c1=O	1.5%	10.7%[59 µM]	99.2%	3.9%	22.7%[57.1 µM]
CCCC1(CC(C)C)C(=O)NC(=S)NC1=O	·	·	15.9%	·	-13.2%
COc1ccc(CN2C(=O)NC(=O)/C(=C/c3cc(OC)c(OC)c(OC)c3)C2=O)cc1	-12.9%	44.7µM*	3.6%	79.4µM*	-10.7%
Cc1ccc(C)c(CN2C(=O)c3ccccc3Sc3ccc(C(=O)N4CCC5(CC4)OCCO5)cc32)c1	-24.4%	-4.9%[59 µM]	1.0%	·	-27.2%
Cc1cc(C)cc(N2C(=O)NC(=O)/C(=C\C=C\c3ccco3)C2=O)c1	?	11.2µM*	?	44.7µM*	?
O=C(NC(Cc1ccccc1)C(=O)N1CCC2(CC1)OCCO2)C1CCCCC1 (centres undefined)	?	·	10.3%	1.8%	-4.5%
COc1cc(C2c3cc4c(c(O)c3CC3COC(=O)C32)OCO4)cc(OC)c1O (centres undefined)	·	·	18.8%	·	-15.6%
O=c1[nH]c(=O)n(CCC2=CCCCC2)c(O)c1/C=N/Nc1cccc2ccccc12	?	1.78µM*	31.6µM*	-26.5%	-10.3%[11.4 µM]
O=[N+]([O-])c1ccc(C[n+]2c(-c3ccccc3)cc(-c3ccccc3)cc2-c2ccccc2)cc1	-4.2%	-19.3%[2.33 µM]	48.3%	·	-28.6%
Cc1ccccc1-n1c(O)c(/C=C2/C(c3ccccc3)=Nc3ccccc32)c(=O)[nH]c1=O	?	?	?	-17.1%	?
Cc1ccc(-c2nc3c(=O)n(C)c(=O)nc-3n(C)n2)cc1	·	·	5.8%[57 µM]	·	10.0%[57.1 µM]
c1ccc(C2=NP(N3CCOCC3)(N3CCOCC3)=NC(N3CCOCC3)=N2)cc1	16.4%	15.4%[59 µM]	·	7.9%	·
